The target of test [1] is Bile acid receptor (Homo sapiens) (UniProt Q96RI1). Nature of the test: ATG_IR1_CIS: Attagene CIS-FACTORIAL HepG2 Assay for human Nuclear Receptor Subfamily 1 Group H Member 4 (NR1H4), IR1 submotif (AID 2282946; active means hit-call score of the fitted dose curve at least 0.9, where 1 is the maximum; inactive means score below 0.9). Conditions: IR1 reporter transcription, actives raise or lower the signal. The essentials:
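HepG2 cells transiently transfected with multiplexed cis-element reporter units read endogenous transcription factor activity. After 24 h compound exposure, reporter mRNA was quantified by RT-PCR, fluorescent labelling, HpaI digestion and capillary electrophoresis; bidirectional fitting versus DMSO baseline.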

A short description of test [2]: ATG_PBREM_CIS: Attagene CIS-FACTORIAL HepG2 Assay for human Phenobarbital-responsive Enhancer Module (PBREM) (AID 2282955; active means hit-call score of the fitted dose curve at least 0.9, where 1 is the maximum; inactive means score below 0.9). Conditions: HepG2 PBREM cis-reporter, Attagene multiplexed transcription; actives raise or lower the signal. An outline of the steps:
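HepG2 cells transiently transfected with multiple cis-regulated reporter transcription units; endogenous factor activity at the PBREM element measured as reporter mRNA 24 h after dosing, via RT-PCR and capillary electrophoresis of fluorescent fragments; bidirectional fitting versus DMSO.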

Test [3] can be described thus: ATG_GAL4_TRANS: Attagene TRANS-FACTORIAL HepG2 Assay for GAL4 (Internal Marker) (AID 2282976). Conditions: HepG2 Attagene TRANS GAL4 internal marker reporter. An outline of the steps:
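First, HepG2 cells were transfected with reporter units under GAL4-UAS control. Next, they were treated with chemical for 24 h. Finally, RNA was reverse-transcribed, PCR-amplified, FAM-labelled and resolved by capillary electrophoresis, with induction scored against DMSO.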

Test [4] has as its target Glucocorticoid receptor (Homo sapiens) (UniProt P04150). Nature of the test: ATG_GR_TRANS: Attagene TRANS-FACTORIAL HepG2 Assay for human Glucocorticoid Receptor (GR) (AID 2282978).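 Further: activators score as hits since higher reporter transcript over DMSO is fitted.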 Conditions: HepG2 Attagene TRANS GR reporter, mRNA transcription. An outline of the steps:
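HepG2 cells transiently transfected with multiplexed reporter units in which chimeric NR-GAL4 proteins drive GAL4-UAS reporters; 24 h compound exposure. Reporter mRNA measured by RT-PCR, 6-FAM labelling, HpaI digestion and capillary electrophoresis; gain-of-signal fitted versus DMSO.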

For test [5], the target named is Peroxisome proliferator-activated receptor gamma (Homo sapiens) (UniProt P37231). The test can be described thus: ATG_PPARg_TRANS: Attagene TRANS-FACTORIAL HepG2 Assay for human Peroxisome Proliferator-activated Receptor-gamma (PPARg) (AID 2283007). An outline of the steps:
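HepG2 cells transiently transfected with multiplexed GAL4-UAS reporter units and exogenous chimeric NR-Gal4 proteins; reporter mRNA quantified after 24 h compound exposure by RT-PCR, fluorescent labelling, HpaI digestion and capillary electrophoresis; gain-of-signal fitted versus DMSO baseline.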

Test [6] addresses human RAR-related Orphan Receptor beta (RORb), RORB (gene 6096) (UniProt Q92753). The test can be described thus: ATG_RORb_TRANS: Attagene TRANS-FACTORIAL HepG2 Assay for human RAR-related Orphan Receptor beta (RORb) (AID 2283010). The essentials: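 Transfect HepG2 with multiple GAL4-UAS reporter transcription units; dose chemicals for 24 h; isolate RNA, reverse-transcribe and PCR-amplify reporter sequences; label, digest and resolve fragments by capillary electrophoresis; fit increases relative to DMSO.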

Test [7] is described as follows: TOX21_p53_BLA_p3_viability: Viability Assessment in the Tox21 HCT-116 p53 Agonism Beta-lactamase Assay, Phase 3 (AID 2283593).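 Further: cells exposed to compound for 16 h before reading.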 The essentials:
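Cellular ATP was quantified by CellTiter-Glo luminescence, read after 30 min at room temperature. Beforehand, HCT116 cells (4000/well) received compound 5 h post-seeding, 217-fold diluted from DMSO, then incubated 16 h at 37C.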

For test [8], the target named is Retinoic acid receptor alpha (Homo sapiens) (UniProt P10276). Nature of the test: ATG_DR5_RAR_CIS: Attagene CIS-FACTORIAL HepG2 Assay for human Retinoic Acid Receptor Alpha (RARE), DR5 submotif (AID 2282934; active means hit-call score of the fitted dose curve at least 0.9, where 1 is the maximum; inactive means score below 0.9). Conditions: HepG2 Attagene cis-factorial RARE DR5 reporter, mRNA; actives raise or lower the signal. The essentials:
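Reporter transcripts from a DR5-regulated unit, measured via RT-PCR plus capillary electrophoresis, reflect endogenous RAR activity in transiently transfected human HepG2 liver cells. Exposure lasted 24 h; gain or loss of signal scored against DMSO.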

For test [9], the target named is Oxysterols receptor LXR-alpha (Homo sapiens) (UniProt Q13133). The test can be described thus: ATG_LXRa_TRANS: Attagene TRANS-FACTORIAL HepG2 Assay for human Liver X Receptor alpha (LXRa) (AID 2282980). Conditions: HepG2 Attagene TRANS reporter, LXRa transactivation. An outline of the steps:
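Transfect HepG2 with GAL4-UAS multiplex reporter constructs (TRANS format, chimeric receptor-GAL4); treat 24 h; extract RNA, reverse-transcribe, PCR-amplify, FAM-label, HpaI-digest; resolve fragments by capillary electrophoresis. Upward response vs DMSO.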

Test [10] concerns the target Oxysterols receptor LXR-beta (Homo sapiens) (UniProt P55055). The test can be described thus: ATG_LXRb_TRANS: Attagene TRANS-FACTORIAL HepG2 Assay for human Liver X Receptor beta (LXRb) (AID 2282981). Conditions: HepG2 Attagene TRANS GAL4-LXRb reporter, mRNA. The essentials: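 After 24 h chemical treatment of transfected HepG2 cells carrying exogenous NR-Gal4 chimeras, reporter mRNA was quantified by fluorescent RT-PCR and capillary electrophoresis; activity taken as increase over DMSO controls.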

Test [11] concerns the target Nuclear receptor subfamily 4 group A member 2 (Homo sapiens) (UniProt P43354). The test can be described thus: ATG_NURR1_TRANS: Attagene TRANS-FACTORIAL HepG2 Assay for human Nuclear Receptor Related Protein 1 (NURR1) (AID 2282985). Conditions: HepG2 Attagene TRANS reporter, mRNA readout. An outline of the steps: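 Reporter transcript induction, measured by RT-PCR with fluorescent labelling, HpaI digestion and capillary electrophoresis, after 24 hr dosing of human HepG2 cells transiently expressing an exogenous NR-Gal4 fusion with GAL4-UAS-driven reporters; DMSO as baseline.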

The target of test [12] is human Peroxisome Proliferator-activated Receptor alpha (PPARa), PPARA (gene 5465) (UniProt Q07869). Nature of the test: ATG_PPARa_TRANS: Attagene TRANS-FACTORIAL HepG2 Assay for human Peroxisome Proliferator-activated Receptor alpha (PPARa) (AID 2283001).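 On AC50: potency for gain of reporter signal over DMSO so agonist or activator.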 The essentials: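 Reporter transcripts quantified by RT-PCR plus capillary electrophoresis after 24 h treatment, fitted upward relative to DMSO. Cells: human HepG2 transiently carrying multiple GAL4-UAS reporter units driven by NR-Gal4 chimeras.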
Chain of human Peroxisome Proliferator-activated Receptor alpha (PPARa), PPARA (gene 5465) (Q07869 whole entry, looked up, the tested form may be a part): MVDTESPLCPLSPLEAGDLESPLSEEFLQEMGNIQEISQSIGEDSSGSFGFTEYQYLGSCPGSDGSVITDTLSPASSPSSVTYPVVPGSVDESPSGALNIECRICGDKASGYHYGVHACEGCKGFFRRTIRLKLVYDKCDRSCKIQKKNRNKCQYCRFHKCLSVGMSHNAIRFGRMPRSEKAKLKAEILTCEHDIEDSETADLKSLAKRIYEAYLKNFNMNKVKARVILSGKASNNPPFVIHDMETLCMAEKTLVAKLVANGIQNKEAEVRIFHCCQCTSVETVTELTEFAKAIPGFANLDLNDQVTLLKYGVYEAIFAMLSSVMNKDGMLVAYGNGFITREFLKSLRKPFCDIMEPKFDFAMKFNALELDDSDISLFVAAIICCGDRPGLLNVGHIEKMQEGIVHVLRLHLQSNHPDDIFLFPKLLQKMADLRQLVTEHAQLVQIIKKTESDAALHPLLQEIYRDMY

Test [13] concerns the target human Peroxisome Proliferator-activated Receptor delta (PPARd), PPARD (gene 5467) (UniProt Q03181). The test can be described thus: ATG_PPARd_TRANS: Attagene TRANS-FACTORIAL HepG2 Assay for human Peroxisome Proliferator-activated Receptor delta (PPARd) (AID 2283002). The essentials:
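Read-out is induced reporter mRNA, quantified by RT-PCR with fluorescent labelling and capillary electrophoresis after 24 h dosing. Cells are HepG2 transiently carrying multiple GAL4-UAS reporter units driven by exogenous NR-GAL4 chimeras; DMSO serves as baseline.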

The target of test [14] is human Thyroid Receptor alpha (THRa1), THRA (gene 7067) (UniProt P10827). Nature of the test: ATG_THRa1_TRANS: Attagene TRANS-FACTORIAL HepG2 Assay for human Thyroid Receptor alpha (THRa1) (AID 2283014). The essentials: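 Reporter transcript induction, read by capillary electrophoresis of 6-FAM-labelled RT-PCR products, reflects activity of a transfected THRa1-Gal4 fusion in HepG2 liver cells. Cells were dosed for 24 h; activity was fitted in the positive direction against DMSO.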

Test [15] is described as follows: TOX21_p53_BLA_p2_viability: Viability Assessment in the Tox21 HCT-116 p53 Agonism Beta-lactamase Assay, Phase 2 (AID 2283591).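 Further: compound exposure lasted 16 h at 37 °C; actives lower the ATP signal meaning cytotoxicity.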 The essentials:
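Cytotoxicity readout: CellTiter-Glo ATP luminescence, 30 min at room temperature, after the beta-lactamase read. Cells were HCT116 exposed 16 h at 37C to compounds pin-transferred at 217-fold dilution from DMSO stocks.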

The nature of test [16]: TOX21_p53_BLA_p4_viability: Viability Assessment in the Tox21 HCT-116 p53 Agonism Beta-lactamase Assay, Phase 4 (AID 2283597).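 Further: hits lower the luminescence signal meaning cytotoxicity.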 The essentials: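 Readout: ATP luminescence (CellTiter-Glo), measured 30 min after reagent addition at RT. The reagent followed a 2 h CCF4-AM incubation, and the cells had been exposed to compound for 16 h at 37C.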
Test [17] in a line: CCTE_Harrill_HTTr_Apoptosis_MCF7: CCTE's 6-hour Apoptosis Assessment for the High-Throughput Transcriptomics (HTTr) Platform, in MCF-7 cells cultured in DMEM + 10% fetal bovine serum, Harrill Lab (AID 2284011; active means hit-call score of the fitted dose curve at least 0.9, where 1 is the maximum; inactive means score below 0.9). The essentials: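 MCF-7 (DMEM + 10% FBS), 384-well; 8-pt dilution series, 6 h chemical exposure; caspase-3/7 activation via CellEvent Caspase 3/7 Green, HCI; bidirectional fit vs DMSO.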

The target in test [18] is human Vitamin D Receptor (VDR), VDR (gene 7421) (UniProt P11473). Nature of the test: ATG_VDR_TRANS: Attagene TRANS-FACTORIAL HepG2 Assay for human Vitamin D Receptor (VDR) (AID 2283022). An outline of the steps:
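Steps: transfect HepG2 with GAL4-UAS-driven reporter constructs; dose compounds 24 h; isolate RNA, reverse-transcribe, PCR-amplify with 6-FAM-labelled primer extension and HpaI digestion; quantify fragments by capillary electrophoresis relative to DMSO.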

Test [19] deals with Nuclear receptor subfamily 1 group I member 3 (Homo sapiens) (UniProt Q14994). Nature of the test: ATG_CAR_TRANS: Attagene TRANS-FACTORIAL HepG2 Assay for human Constitutive Androstane Receptor (CAR) (AID 2282969).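 Further: activators raise reporter mRNA above DMSO so AC50 marks induction.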 Conditions: HepG2 Attagene TRANS-FACTORIAL CAR reporter. The essentials:
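Signal is reporter mRNA induction relative to DMSO, measured 24 h after dosing by RT-PCR with fluorescent primer extension and capillary electrophoresis. Human HepG2 liver cells carried transiently transfected chimeric NR-Gal4/GAL4-UAS reporter constructs.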

Test [20] in a line: ATG_M_32_TRANS: Attagene TRANS-FACTORIAL HepG2 Assay for M32 Transcription Factor (Internal Marker) (AID 2282984).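 Further: transcript level of a background control reporter unit measured by RT-PCR and capillary electrophoresis.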 Conditions: HepG2 Attagene TRANS M32 internal marker reporter. The essentials: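 Internal background reporter in transfected HepG2: after 24 h chemical exposure, RNA reverse-transcribed, reporter cDNA amplified, fluorescently labelled and HpaI-cut, then sized by capillary electrophoresis. Gain of signal fitted against DMSO control.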

As usually defined, the AC50 is the midpoint of the concentration-response curve, whichever way the signal moves.

Results filed as inconclusive are left out. Calls of active or inactive are those of the source. How the source made its calls, unless noted: active means hit-call score of the fitted dose curve at least 0.9, where 1 is the maximum; inconclusive means response in the unintended direction; inactive means score below 0.9.

Chain of Oxysterols receptor LXR-beta (Homo sapiens) (P55055 whole entry, looked up, the tested form may be a part): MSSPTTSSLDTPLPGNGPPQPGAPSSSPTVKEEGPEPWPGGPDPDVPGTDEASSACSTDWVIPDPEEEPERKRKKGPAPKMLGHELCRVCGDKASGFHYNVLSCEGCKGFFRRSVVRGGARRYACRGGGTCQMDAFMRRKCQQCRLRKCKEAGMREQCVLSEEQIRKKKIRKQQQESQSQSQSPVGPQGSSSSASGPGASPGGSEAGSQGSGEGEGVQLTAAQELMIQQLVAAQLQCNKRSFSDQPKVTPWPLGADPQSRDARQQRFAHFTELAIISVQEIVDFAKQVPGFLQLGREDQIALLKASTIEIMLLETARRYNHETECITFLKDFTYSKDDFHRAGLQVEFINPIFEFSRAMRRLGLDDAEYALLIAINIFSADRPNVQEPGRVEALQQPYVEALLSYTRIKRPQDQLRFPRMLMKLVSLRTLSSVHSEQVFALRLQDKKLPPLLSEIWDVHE
Chain of Peroxisome proliferator-activated receptor gamma (Homo sapiens) (P37231 whole entry, looked up, the tested form may be a part): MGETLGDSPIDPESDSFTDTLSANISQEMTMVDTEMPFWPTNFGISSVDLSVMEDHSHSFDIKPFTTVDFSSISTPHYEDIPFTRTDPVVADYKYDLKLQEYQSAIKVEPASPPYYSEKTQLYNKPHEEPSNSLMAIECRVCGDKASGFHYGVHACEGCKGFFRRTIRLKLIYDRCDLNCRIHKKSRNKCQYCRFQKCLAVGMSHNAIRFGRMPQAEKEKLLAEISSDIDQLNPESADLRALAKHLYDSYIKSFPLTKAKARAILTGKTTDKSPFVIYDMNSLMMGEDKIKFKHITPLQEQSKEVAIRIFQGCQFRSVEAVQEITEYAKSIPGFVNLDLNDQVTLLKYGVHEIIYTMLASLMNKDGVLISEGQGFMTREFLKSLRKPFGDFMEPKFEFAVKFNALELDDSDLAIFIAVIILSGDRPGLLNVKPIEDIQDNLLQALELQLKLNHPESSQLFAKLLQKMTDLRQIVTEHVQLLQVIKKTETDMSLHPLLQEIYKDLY
Chain of human RAR-related Orphan Receptor beta (RORb), RORB (gene 6096) (Q92753 whole entry, looked up, the tested form may be a part): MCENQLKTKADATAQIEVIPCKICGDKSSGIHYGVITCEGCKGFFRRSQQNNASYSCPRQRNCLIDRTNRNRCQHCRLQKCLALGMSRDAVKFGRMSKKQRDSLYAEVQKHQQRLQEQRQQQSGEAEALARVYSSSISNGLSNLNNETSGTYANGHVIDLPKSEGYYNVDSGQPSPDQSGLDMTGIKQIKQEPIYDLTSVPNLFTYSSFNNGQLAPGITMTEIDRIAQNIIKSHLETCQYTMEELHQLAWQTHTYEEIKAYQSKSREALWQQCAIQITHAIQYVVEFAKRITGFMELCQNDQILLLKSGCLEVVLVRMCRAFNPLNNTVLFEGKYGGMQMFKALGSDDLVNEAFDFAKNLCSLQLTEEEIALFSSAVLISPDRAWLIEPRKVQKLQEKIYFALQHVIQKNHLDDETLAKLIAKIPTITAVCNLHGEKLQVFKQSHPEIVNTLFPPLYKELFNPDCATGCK
Chain of Bile acid receptor (Homo sapiens) (Q96RI1 whole entry, looked up): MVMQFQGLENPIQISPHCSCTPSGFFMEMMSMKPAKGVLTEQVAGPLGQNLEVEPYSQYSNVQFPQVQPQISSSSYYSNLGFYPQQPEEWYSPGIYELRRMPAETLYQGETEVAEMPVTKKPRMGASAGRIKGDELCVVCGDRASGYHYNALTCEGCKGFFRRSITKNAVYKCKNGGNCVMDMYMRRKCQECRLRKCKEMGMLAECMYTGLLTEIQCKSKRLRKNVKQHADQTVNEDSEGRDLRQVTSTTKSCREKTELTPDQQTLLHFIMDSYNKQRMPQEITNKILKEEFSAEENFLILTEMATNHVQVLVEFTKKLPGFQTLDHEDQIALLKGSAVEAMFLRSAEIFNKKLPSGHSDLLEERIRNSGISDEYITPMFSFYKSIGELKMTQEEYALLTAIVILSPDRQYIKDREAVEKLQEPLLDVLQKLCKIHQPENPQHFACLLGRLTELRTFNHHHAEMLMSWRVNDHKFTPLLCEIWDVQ
Chain of human Peroxisome Proliferator-activated Receptor delta (PPARd), PPARD (gene 5467) (Q03181 whole entry, looked up, the tested form may be a part): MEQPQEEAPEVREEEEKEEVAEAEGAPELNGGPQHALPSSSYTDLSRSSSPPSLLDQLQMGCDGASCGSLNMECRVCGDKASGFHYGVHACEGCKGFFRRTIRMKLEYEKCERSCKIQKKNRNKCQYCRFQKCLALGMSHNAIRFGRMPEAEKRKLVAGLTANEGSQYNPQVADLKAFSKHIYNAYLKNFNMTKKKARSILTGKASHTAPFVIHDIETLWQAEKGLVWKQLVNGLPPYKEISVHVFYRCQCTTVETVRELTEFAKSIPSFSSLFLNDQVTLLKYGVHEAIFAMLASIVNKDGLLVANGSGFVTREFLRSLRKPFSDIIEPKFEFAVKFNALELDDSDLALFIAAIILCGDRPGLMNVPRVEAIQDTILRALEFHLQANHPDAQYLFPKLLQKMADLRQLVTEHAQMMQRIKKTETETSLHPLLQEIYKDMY
Chain of human Vitamin D Receptor (VDR), VDR (gene 7421) (P11473 whole entry, looked up, the tested form may be a part): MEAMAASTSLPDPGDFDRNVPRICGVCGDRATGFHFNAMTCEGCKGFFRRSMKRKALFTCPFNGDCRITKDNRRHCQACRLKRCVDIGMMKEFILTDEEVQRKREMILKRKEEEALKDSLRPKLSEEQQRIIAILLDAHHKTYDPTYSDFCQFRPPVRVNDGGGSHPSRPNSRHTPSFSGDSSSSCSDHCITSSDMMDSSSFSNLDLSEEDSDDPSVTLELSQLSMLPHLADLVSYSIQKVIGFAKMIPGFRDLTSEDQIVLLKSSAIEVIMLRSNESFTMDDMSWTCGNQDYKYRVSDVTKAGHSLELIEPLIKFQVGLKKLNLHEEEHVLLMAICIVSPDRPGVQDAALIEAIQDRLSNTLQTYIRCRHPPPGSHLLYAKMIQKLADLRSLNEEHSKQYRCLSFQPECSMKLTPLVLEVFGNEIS
Chain of Glucocorticoid receptor (Homo sapiens) (P04150 whole entry, looked up, the tested form may be a part): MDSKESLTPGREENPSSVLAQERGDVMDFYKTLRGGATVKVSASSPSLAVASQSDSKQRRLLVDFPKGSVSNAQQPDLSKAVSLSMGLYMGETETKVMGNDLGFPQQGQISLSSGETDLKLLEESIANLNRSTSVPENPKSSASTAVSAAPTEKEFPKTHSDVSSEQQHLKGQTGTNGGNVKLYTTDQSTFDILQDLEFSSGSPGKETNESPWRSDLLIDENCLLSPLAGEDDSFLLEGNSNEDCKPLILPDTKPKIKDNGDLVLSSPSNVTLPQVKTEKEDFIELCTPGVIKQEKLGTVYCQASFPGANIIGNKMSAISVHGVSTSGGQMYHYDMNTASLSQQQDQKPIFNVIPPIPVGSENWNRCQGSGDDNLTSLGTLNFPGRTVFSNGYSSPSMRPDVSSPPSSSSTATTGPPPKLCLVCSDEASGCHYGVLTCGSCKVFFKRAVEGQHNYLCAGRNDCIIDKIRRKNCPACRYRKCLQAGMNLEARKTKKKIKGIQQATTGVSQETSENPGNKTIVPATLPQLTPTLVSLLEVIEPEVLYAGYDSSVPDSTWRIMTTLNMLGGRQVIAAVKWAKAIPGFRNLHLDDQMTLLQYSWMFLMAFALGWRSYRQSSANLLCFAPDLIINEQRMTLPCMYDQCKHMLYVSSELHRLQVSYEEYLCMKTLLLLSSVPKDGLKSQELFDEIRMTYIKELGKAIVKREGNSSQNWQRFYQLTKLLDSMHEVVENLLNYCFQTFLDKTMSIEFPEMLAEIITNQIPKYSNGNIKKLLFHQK
Chain of Nuclear receptor subfamily 4 group A member 2 (Homo sapiens) (P43354 whole entry, looked up, the tested form may be a part): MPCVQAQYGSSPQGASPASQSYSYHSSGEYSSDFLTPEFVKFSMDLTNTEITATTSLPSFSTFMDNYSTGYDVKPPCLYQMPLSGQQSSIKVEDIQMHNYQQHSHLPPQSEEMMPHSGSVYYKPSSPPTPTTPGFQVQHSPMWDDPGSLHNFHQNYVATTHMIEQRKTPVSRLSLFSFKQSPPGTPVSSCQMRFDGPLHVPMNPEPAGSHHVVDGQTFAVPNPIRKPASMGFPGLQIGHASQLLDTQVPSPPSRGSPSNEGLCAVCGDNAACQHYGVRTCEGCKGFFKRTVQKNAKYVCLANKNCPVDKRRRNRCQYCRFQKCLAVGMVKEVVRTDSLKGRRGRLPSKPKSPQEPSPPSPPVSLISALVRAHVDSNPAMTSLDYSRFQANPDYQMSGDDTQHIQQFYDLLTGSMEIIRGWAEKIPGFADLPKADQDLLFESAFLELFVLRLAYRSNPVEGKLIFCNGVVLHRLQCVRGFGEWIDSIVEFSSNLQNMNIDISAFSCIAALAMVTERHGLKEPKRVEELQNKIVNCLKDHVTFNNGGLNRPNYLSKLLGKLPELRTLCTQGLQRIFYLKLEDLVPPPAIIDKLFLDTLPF
Chain of Nuclear receptor subfamily 1 group I member 3 (Homo sapiens) (Q14994 whole entry, looked up, the tested form may be a part): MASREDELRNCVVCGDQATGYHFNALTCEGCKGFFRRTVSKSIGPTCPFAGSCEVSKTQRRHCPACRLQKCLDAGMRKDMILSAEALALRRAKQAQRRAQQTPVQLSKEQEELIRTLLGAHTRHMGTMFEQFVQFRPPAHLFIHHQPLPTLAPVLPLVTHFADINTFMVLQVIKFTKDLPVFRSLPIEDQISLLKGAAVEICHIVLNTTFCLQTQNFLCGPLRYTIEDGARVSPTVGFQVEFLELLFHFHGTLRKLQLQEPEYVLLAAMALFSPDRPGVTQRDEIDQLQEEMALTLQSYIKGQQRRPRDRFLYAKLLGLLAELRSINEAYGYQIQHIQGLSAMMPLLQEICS

As to `O=C(CCN1CC1)OCC(CO)(COC(=O)CCN1CC1)COC(=O)CCN1CC1`, the result in test [1], in test [2], in test [3], in [4], in [5] and in [6] was inactive. In [7], the compound was classed as inactive.

Take `O=C(CCl)c1ccccc1`: the compound was classed as inactive in test [8], in test [4], in test [9], in test [10], in test [11] and in test [13]. Also, the call in test [6], in test [15], in [7], in test [16] and in test [17] was inactive. The AC50 in test [12] was 50.2 µM (active); in [14], 55.9 µM (active).

As to `C=CC(=O)OCCCCOC(=O)C=C`, the AC50 was 65.8 µM (active) in [1] and 69.5 µM (active) in test [15]. Also, the outcome in test [2], in test [10], in test [11], in [12], in [13] and in test [18] was inactive.

Turning to `Clc1ccc(-c2ccccc2)cc1`, the compound was called inactive in test [1], in test [2], in test [19], in test [3], in [4] and in [11]. Besides, the result in test [13], in test [5], in test [18] and in [17] was inactive.

On to `CCCCOC(=O)CCC(=O)OCCCC`, for which the compound was called inactive in [8], in test [19], in [3], in [20], in test [11] and in test [12]. The call in test [13], in test [6], in [14] and in test [15] was inactive.

For `C[C@]12CCC(=O)C(O)=C1CC[C@@H]1[C@@H]2CC[C@]2(C)C(=O)CC[C@@H]12`, the result in [2], in test [3], in test [4], in test [9], in test [10] and in test [5] was inactive. The compound was classed as inactive in test [18], in [15], in test [7], in test [16] and in test [17].

(Values after PubChem BioAssay (EPA / NIEHS).)
